Screening data from PubChem BioAssay.
A selection: hits, their analogues and other compounds. The true share with any hit is near 3.8%.
VDR inhibitor: Inhibitors of the vitamin D receptor (VDR): qHTS; VDR-SRC2-3 peptide fluorescence polarization, 2 h; Potency, µM, usual class: inhibitors; 400,000 tested, 0.93% active
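FP read-out; VDR + SRC2-3 coactivator peptide; 23 nl compound by pintool; 2 h RT incubation; reagents held at 4 deg C, protected from light.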
TrxR1 inh: qHTS Assay for Inhibitors of Mammalian Selenoprotein Thioredoxin Reductase 1 (TrxR1): qHTS; Thioredoxin reductase 1, cytoplasmic (Rattus norvegicus), O89049; recombinant rTrxR1, NADPH fluorescence consumption, selenite substrate; Potency, µM (titrated, usually from 114 µM), actives largely listed as inhibitors; 390,000 tested, 1% active; AID 588453, 2011; further: nearly all actives have a fitted effect of over 65% in size
Target sequence (O89049 whole entry, looked up): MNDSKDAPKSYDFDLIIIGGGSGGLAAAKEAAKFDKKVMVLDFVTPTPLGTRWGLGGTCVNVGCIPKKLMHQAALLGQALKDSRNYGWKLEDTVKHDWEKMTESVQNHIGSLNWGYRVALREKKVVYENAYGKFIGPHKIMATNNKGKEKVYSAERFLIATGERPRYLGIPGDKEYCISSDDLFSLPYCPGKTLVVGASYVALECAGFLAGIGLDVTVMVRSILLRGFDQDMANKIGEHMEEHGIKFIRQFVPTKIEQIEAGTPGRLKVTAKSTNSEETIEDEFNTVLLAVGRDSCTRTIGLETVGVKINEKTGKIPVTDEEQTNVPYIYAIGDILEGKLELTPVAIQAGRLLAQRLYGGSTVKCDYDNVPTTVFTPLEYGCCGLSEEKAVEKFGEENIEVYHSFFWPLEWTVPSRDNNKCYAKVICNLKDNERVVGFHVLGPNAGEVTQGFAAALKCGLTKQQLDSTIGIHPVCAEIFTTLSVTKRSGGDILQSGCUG
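Rat TrxR1 (90 nM in the dispensed reagent) was pre-reduced with 400 uM NADPH for 5 min at room temperature, then incubated with compound for 15 min. After 400 uM selenite was added, NADPH fluorescence (Ex 340/Em 450 nm) was followed for 8 min.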
GLS inhibitor: qHTS for Inhibitors of Glutaminase (GLS); 410,000 tested, 0.21% active; AID 624170, 2012; GLS enzymatic activity, qHTS titration; Potency, µM (top dose mostly 45.5 µM), actives largely listed as inhibitors
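Two-point fluorescence kinetic (t0, 30 min RT) for hKGA; glutamate detected via glutamate oxidase–HRP–Amplex Red. Substrate: 1 mM L-glutamine solution; buffer 45 mM KH2PO4, pH 8.2.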
Sfp inh: qHTS Assay for Inhibitors of Bacillus subtilis Sfp phosphopantetheinyl transferase (PPTase). 4'-phosphopantetheinyl transferase ffp (Bacillus subtilis), Q9F4F7. Potency, µM, usual class: inhibitors. Biochemical Sfp PPTase activity, qHTS. 310,000 tested, 3.5% active;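 further: the enzyme is Sfp with the accession as filed and its product quenches rhodamine fluorescence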
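Sfp 15 nM + cpd, 15 min RT; start w/ rhodamine-CoA 5 uM, BHQ-2-YbbR 12.5 uM (final); 50 mM Hepes pH 7.6, 10 mM MgCl2, 0.01% NP-40, 0.01% BSA; read 525/598 nm at 0 and 30 min.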
TrxR1 substrate: qHTS Assay for Substrates of Mammalian Selenoprotein Thioredoxin Reductase 1 (TrxR1): qHTS | purified TrxR1 substrate turnover, NADPH consumption readout | 390,000 tested, 0.01% active | Potency, µM (titrated, usually from 114 µM) | Thioredoxin reductase 1, cytoplasmic (Rattus norvegicus), O89049; further: nearly all actives have a fitted effect of over 50% in size
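Rat TrxR1, dispensed at 90 nM, was prereduced with 400 uM NADPH (final) for 5 min at ~22 deg C, then incubated with compound 15 min before 400 uM selenite. A first-read NADPH fluorescence drop versus no-compound background flagged substrates.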
KAT2A inh: qHTS Assay for Inhibitors of GCN5L2. AID 504327, 2011. Potency, µM (highest dose often 58.9 µM), most hits filed as inhibitors. 390,000 tested, 0.21% active. GCN5L2 HAT assay, ThioGlo1 CoA-SH fluorescence. Histone acetyltransferase KAT2A (Homo sapiens), Q92830
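Enzyme at 20nM final was mixed with library compounds for 15 min at room temperature. Peptide H3(1-25) at 75uM, acetyl-CoA at 70uM and ThioGlo1 at 50uM were then added. Plates were read immediately and after 20 min (Ex340nm/Em540nm).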
Each line names hits and unclear results; the compound was inactive in the other large screens. The call rests on the fitted dose curve; in most records, active means well fitted curve in the direction sought with a large enough effect; inconclusive means small, poorly fitted or top-dose-only effect, or another doubt; inactive means no such curve, though single readings can be large; an effect the other way counts as inactive or inconclusive.

CC(=O)c1cccc(OCc2cc(C(=O)N3C[C@@H](C)O[C@@H](C)C3)no2)c1	TrxR1 inh 10µM
Cc1noc(NS(=O)(=O)c2ccc(NC(=O)CSc3nc4ccccc4s3)cc2)c1C	VDR inhibitor inconclusive, Sfp inh 50.1µM, KAT2A inh inconclusive
O=C(N/N=C/c1ccc(-c2ccccc2C(=O)O)o1)c1cccs1	TrxR1 inh inconclusive, Sfp inh 50.1µM
Cc1c(Cl)cccc1NC(=S)N(Cc1ccco1)C(C)c1ccccn1 (stereo not drawn)	VDR inhibitor inconclusive
CCOC(=O)c1c(NC(=O)c2cccc([N+](=O)[O-])c2C(=O)O)sc2c1CCCC2	none
Cc1ccc(-c2csc3n[nH]c(=S)n23)cc1	TrxR1 inh inconclusive, GLS inhibitor inconclusive, Sfp inh 13µM, KAT2A inh 25µM
CCOCCCn1c(=S)[nH]c2cc(C(=O)N3CCC(C(N)=O)(N4CCCCC4)CC3)ccc2c1=O	none
COc1ccc(N=C2SC(C(N)=O)CC(=O)N2Cc2ccc3c(c2)OCO3)cc1 (stereo not drawn)	none
O=C(CSc1n[nH]c(-c2cccnc2)n1)Nc1ccccc1[N+](=O)[O-]	none
O=C(Nc1ccccc1C(=O)NCc1ccco1)NC1CCCCC1	none
Nc1ccc(N)c(C(=O)O)c1	VDR inhibitor inconclusive, TrxR1 inh inconclusive, GLS inhibitor 5.6µM, Sfp inh inconclusive, KAT2A inh 7.9µM
CCCOC(=O)c1c(N)sc(C(=O)OCC)c1C	none
O=C1/C(=C/c2ccco2)N=C(N2CCCCC2)N1c1ccccc1	TrxR1 inh 71µM, Sfp inh inconclusive
Cc1ccccc1/C=N/N1C(=O)CSC1=S	TrxR1 inh 35µM
O=C(COC(=O)c1nc(Cl)c(Cl)c(Cl)c1Cl)NCc1ccccc1	TrxR1 inh 44.7µM (no result: Sfp inh)
CSCC(=O)N1CCCC(CNC(=O)c2ccccc2Cl)C1 (stereo not drawn)	none
CC(C)c1nc(CNC(=O)c2cc(COc3c(F)cccc3F)on2)cs1	none
Cc1ccc(S(=O)(=O)CCC(=O)N2CCN(c3ccc([N+](=O)[O-])cc3)CC2)cc1	VDR inhibitor 25.1µM, TrxR1 inh 28.2µM
O=C(CSc1n[nH]c(-c2ccncc2)n1)c1ccccc1	none
O=C1Nc2ccccc2C1=Nc1cccc(Cl)c1	none
CCOC(=O)c1c(NC(=O)c2c(C(=O)O)cccc2[N+](=O)[O-])sc2c1CCCC2	VDR inhibitor inconclusive, GLS inhibitor inconclusive, Sfp inh 18µM
CCC(NC(=O)CCc1ccccc1)c1ccccc1 (stereo not drawn)	VDR inhibitor 89.1µM
O=C(O)C(Oc1ccc2ccc(=O)oc2c1)c1ccccc1 (stereo not drawn)	none (no result: TrxR1 inh, GLS inhibitor, TrxR1 substrate, KAT2A inh)
CCC(C)NC(=O)CSc1nnc(-c2ccncc2)n1-c1ccc(OC)cc1 (stereo not drawn)	none
CN(Cc1cc(=O)n2ccsc2n1)Cc1nc2ccccc2c(=O)[nH]1	Sfp inh 4.47µM
Cc1sc2nc(CN3CCOCC3)nc(NCCc3ccccc3)c2c1C	none
O=C(COc1ccccc1)N1CCN(c2ncnc3c2cnn3-c2ccccc2)CC1	none
Cc1ccc2[nH]c(=O)c(CN(CCCO)S(=O)(=O)c3c(C)ccc4nsnc34)cc2c1	none
Cn1cc(-c2ccc(C(=O)NCc3cccc(Cl)c3)c3occc23)cn1	none (no result: VDR inhibitor, TrxR1 inh, Sfp inh, TrxR1 substrate, KAT2A inh)
Cc1ccc(-n2c(=O)c3c(C)c(C)sc3n(Cc3cc(=O)n4ccccc4n3)c2=O)cc1C	none
O=C1CSC(=S)N1/N=C/c1ccc2c(c1)OCCO2	TrxR1 inh 79µM
Cc1cccc(OCCSc2nc(N)cc(N)n2)c1	VDR inhibitor inconclusive, TrxR1 inh 39.8µM, Sfp inh 44.7µM
C/C(CC(=O)Nc1ccc(N(C)C)cc1)=N\NC(=O)c1ccccn1	none
O=C(CN1CCN(S(=O)(=O)c2ccc(Br)cc2)CC1)c1ccc(O)c(O)c1	Sfp inh 79.4µM
COc1ccc(CC(=O)NCC2CCCCC2)cc1OC	none
O=C(Cc1ccc(Cl)cc1)NN1C(=O)c2ccccc2C1=O	none
O=C(/C=C/c1cccc([N+](=O)[O-])c1)NC(=S)Nc1ccccc1C(=O)O	Sfp inh 40µM, KAT2A inh inconclusive (no result: VDR inhibitor, TrxR1 inh, GLS inhibitor, TrxR1 substrate)
O=C(C1=NN[C@@H]2C(=O)N(c3cccc(C(F)(F)F)c3)C(=O)[C@H]12)c1ccc2ccccc2n1	none
CCOC(=O)c1c(/N=C/c2cccc([N+](=O)[O-])c2O)sc2c1CCC2	Sfp inh 18µM
CCOC(=O)N1CCN(C2=C(NS(=O)(=O)c3ccc(C)cc3)C(=O)c3ccccc3C2=O)CC1	VDR inhibitor inconclusive, Sfp inh 79µM
OCCN1CCN(CC(O)COCCOc2ccc(Br)cc2)CC1 (stereo not drawn)	VDR inhibitor 17.8µM
O=C(Nc1ccc(NC(=O)c2ccccc2F)cn1)c1ccco1	TrxR1 inh 14µM
O=C(O)COc1ccc(NC(=O)c2cccs2)cc1	none (no result: Sfp inh, KAT2A inh)
Cn1c(CNC(=O)c2ccc(F)cc2)nc2ccccc21	VDR inhibitor 79µM, KAT2A inh inconclusive
Cc1cc(C)cc(NC(=O)Nc2cccs2)c1	none (no result: Sfp inh)
CCCS(=O)(=O)c1ncc(Cl)c(C(=O)N(Cc2ccccc2)Cc2ccco2)n1	VDR inhibitor 22µM, TrxR1 inh 1.8µM (no result: Sfp inh)
CCn1c(SCC(=O)C(C)(C)C)nnc1-c1cnccn1	none
O=C1C(Cl)=C(NCC2CCCO2)C(=O)N1C1CCCCC1 (stereo not drawn)	Sfp inh 40µM
Cc1cc(C)cc(COc2ccc3c(C)c(CC(=O)O)c(=O)oc3c2C)c1	TrxR1 inh inconclusive
Cc1nc2sc(C)c(C)c2c(=O)o1	Sfp inh 20µM
O=C1C2C3C=CC(C3)C2C(=O)N1c1ccc2c(c1)CCC2 (stereo not drawn)	none
CCCc1nc([N+](=O)[O-])c(S(=O)(=O)c2ccccc2)n1CC(C)C	TrxR1 inh 2.8µM
COc1ccc2c(c1)sc1nc(-c3ccccc3)cn12	Sfp inh 50.1µM
COc1ccc(NC(=O)c2c(C)oc3ccc(O)c(CN4CCCC(C)C4)c23)cc1 (stereo not drawn)	none (no result: Sfp inh)
CCCc1cc(=O)[nH]c2nnc(SCC(=O)Nc3cccc(C)c3)n12	none (no result: Sfp inh)
Cc1cc(C)c(-c2cc(NC(=O)CSc3nncn3C)n(-c3ccccc3)n2)cc1C	none
Cc1ccc(-c2nnc(CSc3nnc4c5c(C)c(C)sc5nc(C(C)C)n34)o2)cc1	none (no result: VDR inhibitor, TrxR1 inh, GLS inhibitor, TrxR1 substrate)
